Hits are enriched below; roughly 31% of the tested compounds scored in any of these assays.
CYP2C19 inh – blockers of cytochrome P450 2C19 activity – biochemical, luminescence, ADME assay, primary screen. CYP2C19 Supersomes, luciferin-H EGE luminescence, 30 min. AID 778, 2007. P33261. actives 21% (n = 96,000). inhibition, % at 5 µM;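 active means CYP2C19 inhibition above a set limit at 5 µM in the primary screen, cut at about 50% in these data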;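 further: plate controls were negative control wells for no effect and 2.5 mM tranylcypromine positive control for full effect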
CYP2C9 inhib – blockers of cytochrome P450 2C9 activity – biochemical, luminescence, ADME assay, primary screen | P11712 | CYP2C9 Supersomes, luciferin-H conversion | inhibition, % at 5 µM | actives 20% (n = 96,000);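 active means blocking of liver enzyme CYP2C9 beyond about 50% at 5 µM, limit read from the data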
PLAP activator – PLAP enzyme activators, biochemical, luminescence, HTS. purified PLAP enzyme, luminescent substrate read-out; hits give high values. Alkaline phosphatase, placental type (Homo sapiens), P05187. actives 1.2% (n = 96,000). activation fold at 20 µM; in the data active means activation fold above about 2
Target sequence (P05187 whole entry, looked up): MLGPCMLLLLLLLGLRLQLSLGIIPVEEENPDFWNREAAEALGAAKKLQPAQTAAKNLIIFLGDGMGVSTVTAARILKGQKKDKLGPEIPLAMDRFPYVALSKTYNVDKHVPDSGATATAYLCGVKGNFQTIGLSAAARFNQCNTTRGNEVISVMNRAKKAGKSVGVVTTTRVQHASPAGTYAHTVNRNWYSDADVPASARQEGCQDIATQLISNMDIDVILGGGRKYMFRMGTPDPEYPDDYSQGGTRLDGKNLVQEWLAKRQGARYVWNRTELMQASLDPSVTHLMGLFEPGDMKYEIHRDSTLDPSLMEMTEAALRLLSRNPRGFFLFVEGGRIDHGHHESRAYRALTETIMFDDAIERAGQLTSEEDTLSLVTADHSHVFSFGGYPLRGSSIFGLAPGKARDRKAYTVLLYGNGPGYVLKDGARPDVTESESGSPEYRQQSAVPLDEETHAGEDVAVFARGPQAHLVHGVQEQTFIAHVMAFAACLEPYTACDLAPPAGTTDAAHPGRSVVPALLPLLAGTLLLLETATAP
CYP2C9 activ – human CYP2C9 activators, primary screen, biochemical, luminescence; Cytochrome P450 2C9 (Homo sapiens), P11712; recombinant CYP2C9, luciferin-H conversion; hits give high values; factor 1 = untreated enzyme, 0 = blocked; activation factor at 5 µM; actives 1.4% (n = 96,000);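 active means activation factor of 2 or more for CYP2C9 at a 5 µM dose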;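 further: 0 = sulfaphenazole-blocked wells and 1 = vehicle-only wells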
CYP2C19 act – human CYP2C19 activators, primary screen, biochemical, luminescence; Cytochrome P450 2C19 (Homo sapiens), P33261; recombinant CYP2C19, luciferin-H EGE luminescence; hits give high values; 0 = fully inhibited enzyme, 1 = untreated enzyme; activation factor at 5 µM; 96,000 tested, under 10 active;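 active means activation factor of at least 2 at 5 µM in the primary screen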;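 further: 0 = wells with 2.5 mM tranylcypromine and 1 = vehicle-only wells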
An asterisk follows results filed as active; nt = no result shown.

SMILES	CYP2C19 inh	CYP2C9 inhib	PLAP activator	CYP2C9 activ	CYP2C19 act
CCC(c1nnnn1CS(=O)(=O)c1ccc(C)cc1)N1CCN(c2nc3ccccc3s2)CC1 (stereo not drawn)	13	48	1.8	0.5	0.9
O=C1NCCN1Cc1ccc(F)cc1	14	-6	1	1.1	0.9
Cc1noc(C)c1COc1ccc(C(=O)OCC(=O)NC2CCCCC2C)cc1 (stereo not drawn)	27	59*	1	0.4	0.7
Cc1nn(C(C)C(=O)NNC(=S)Nc2ccc(F)cc2)c(C)c1[N+](=O)[O-] (stereo not drawn)	8	55*	nt	0.4	0.9
CC1CC1C(=O)OCC(=O)NC(=O)NCc1ccco1 (stereo not drawn)	14	5	1	0.9	0.9
O=C(Nc1ccc(N2CCCCC2)cc1)c1cccnc1Cl	16	-2	1	1	0.8
Cc1ccccc1CN1C(=O)C2(OCCCO2)c2ccccc21	28	-116	1	2.2*	0.7
Cc1cccc(NC(=O)NC(C)C(c2cccs2)N2CCOCC2)c1 (stereo not drawn)	83*	44	1.6	0.6	0.2
Cc1ccc(N2C(=O)[C@@H]3[C@H](C2=O)C2c4ccccc4C=CN2[C@@H]3C(=O)c2ccco2)cc1 (stereo partly drawn)	11	34	1.3	0.7	0.9
COCCn1c(SCC(=O)OCc2ccccc2)nc2c1c(=O)[nH]c(=O)n2C	-9	-3	1.1	1	1.1
COc1ccc(CN2CCN(C(=O)c3cccs3)CC2)cc1	58*	10	1.1	0.9	0.4
Cn1c(=O)c2c(SCC(N)=O)nc(CC(C)(C)C)nc2n(C)c1=O	20	22	0.9	0.8	0.8
Cc1cccc2c(C(=O)O)c3c(nc12)CCCCC3	9	2	1	1	0.9
CCOC(=O)c1ccc(NC(=O)c2ccc3c(c2)OCO3)cc1	3	0	0.8	1	1
COc1ccc(Cn2nnnc2C(c2cccs2)N2CCCCCC2)cc1 (stereo not drawn)	100*	92*	1.3	0.1	0
CCC(=O)c1ccccc1OCCCN1C(=O)NC(C)(C)C1=O	62*	48	0.8	0.5	0.4
O=C(O)CNC(=O)CCN1C(=O)c2ccccc2C1=O	-4	-23	0.8	1.2	1
CCc1nnc(NS(=O)(=O)c2ccc(NS(=O)(=O)c3ccc(NC(C)=O)cc3)cc2)s1	-5	77*	0.9	0.2	1.1
Cc1nc2c(C(=O)N3CCCCC3)cnn2c(C)c1Cc1ccccc1F	79*	10	1.4	0.9	0.2
Cc1ccc(C)c(Cn2c(CO)nc3ccccc32)c1	36	6	0.9	0.9	0.6
Cc1nc2cc(-c3ccc(Cl)cc3)nn2c(C)c1CCC(=O)NCc1ccco1	79*	20	1.4	0.8	0.2
O=C1CCCc2sccc2N1	5	-1	1.2	1	1
Cc1ccc(NC(NC(=O)c2cccs2)C(Cl)(Cl)Cl)cc1 (stereo not drawn)	95*	99*	0.9	0	0.1
COc1ccc(OC)c(NC(=O)C2COc3ccccc3O2)c1 (stereo not drawn)	67*	16	1	0.8	0.3
N#CC1=C(N)N(c2ccccc2Sc2ccccc2)C(=O)C1	16	10	1.3	0.9	0.8
SMILES	CYP2C19 inh	CYP2C9 inhib	PLAP activator	CYP2C9 activ	CYP2C19 act
C/C(=C1/SC(N2CCOCC2)=NC1=O)c1ccc(Br)cc1	4	20	1	0.8	1
CN(C)c1ccc(C2NCC(CCl)O2)cc1 (stereo not drawn)	17	-8	0.9	1.1	0.8
COCCNC(=O)CSc1nnc2c(Cl)cc(Cl)cn12	8	22	0.9	0.8	0.9
CCOC(=O)c1c(-c2ccccc2)csc1NC(=O)c1ccc(S(=O)(=O)N2CC(C)OC(C)C2)cc1 (stereo not drawn)	39	77*	1.5	0.2	0.6
O=[N+]([O-])c1cccnc1N1CCC(c2cc(-c3ccc(Cl)cc3Cl)n[nH]2)CC1	37	85*	1.1	0.1	0.6
COCCOC(=O)C1=C(C)NC2=C(C(=O)CC(c3cccs3)C2)C1c1ccsc1 (stereo not drawn)	58*	60*	1	0.4	0.4
N=c1c(C(=O)NCc2ccc3c(c2)OCO3)cc2c(=O)n3ccccc3nc2n1Cc1cccnc1	46	67*	1.4	0.3	0.5
CC(=O)c1cc(Cc2csc(C(C)=O)c2)cs1	62*	35	0.8	0.6	0.4
Cc1cc(-c2cccs2)c2c(n1)sc1c(=O)[nH]c(=O)[nH]c12	-22	0	1	1	1.2
CCNC(=O)COc1ccc(-c2ccccc2)cc1	62*	29	1.1	0.7	0.4
COc1ccc(C(=O)CC(c2ccccc2)C2C(=O)CCCC2=O)cc1 (stereo not drawn)	69*	93*	1.3	0.1	0.3
COc1ccc(S(=O)(=O)N2CCOCC2)cc1Cl	59*	-234	1	3.3*	0.4
Cc1ccc(NC(=O)CSc2nnc(CNC(=O)c3c(F)cccc3Cl)o2)cc1	41	73*	1	0.3	0.6
Cc1cccc(-n2ncc3c(NCCCO)ncnc32)c1	4	64*	0.9	0.4	1
c1cc(-c2nnc(-c3ccncc3)o2)ccn1	66*	12	0.9	0.9	0.3
CN(C)CCCN1C(=O)C(=O)/C(=C(/O)c2ccncc2)C1c1cccc(Br)c1 (stereo not drawn)	11	2	1	1	0.9
CCc1nnc(NC(=O)CSc2ncc(-c3ccccc3)n2C)s1	38	45	1.6	0.6	0.6
Cn1c(=O)n(C)c2cc(S(=O)(=O)NCCO)ccc21	-21	-43	1.1	1.4	1.2
CCOC(=O)CN(C(=O)CNC(=O)c1cccs1)C(C(=O)NC1CCCC1)c1cccnc1 (stereo not drawn)	17	12	0.9	0.9	0.8
COc1ccc(OCc2cccc(C(=O)O)c2)cc1	98*	97*	1	0	0
COC(=O)c1nn(-c2ccccc2)nc1-c1nn(-c2ccccc2)nc1C(=O)OC	61*	86*	1.4	0.1	0.4
CC(=O)Nc1c(C#N)c(C(C)(C)C)cn1C	-10	-22	1.1	1.2	1.1
c1ccc2c3nnc4n(c-3nc2c1)CCCS4	-3	-64	0.9	1.6	1
C=C(C)COc1ccc(-c2n[nH]c(C)c2-c2ccc(Br)cc2)c(O)c1	11	57*	1.2	0.4	0.9
O=C(CCSc1ccc(Cl)c(Cl)c1)NC12CC3CC(CC(C3)C1)C2	29	13	0.9	0.9	0.7
SMILES	CYP2C19 inh	CYP2C9 inhib	PLAP activator	CYP2C9 activ	CYP2C19 act
Cc1ccc2nsnc2c1S(=O)(=O)N1CCN(Cc2ccc3c(c2)OCO3)CC1	97*	73*	1.4	0.3	0
Cc1nc2sc(C(c3ccc(Cl)cc3)N3CCN(c4ccccc4F)CC3)c(O)n2n1 (stereo not drawn)	67*	49	1	0.5	0.3
COCCCn1c(C2CCCCC2)nc2oc3cc(OC)ccc3c(=O)c2c1=O	52*	70*	1.6	0.3	0.5
COc1ccc(OC)c(S(=O)(=O)N(C)CC(=O)Nc2ccc3c(c2)OCCO3)c1	27	75*	1	0.2	0.7
CC(C)CN(C(=O)c1ccc(=O)n(C)n1)c1nc2ccccc2s1	90*	84*	1.5	0.2	0.1
O=[N+]([O-])c1cc(Cl)ccc1NCCNc1ncc(C(F)(F)F)cc1Cl	88*	33	0.8	0.7	0.1

Screening data from PubChem.
